Molecules are shown by their SMILES. This is part of a sample that, as a whole, favours compounds with a hit. Of some 83,000 tested, about 20% had one in any assay.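 For each line, cells grew in 96-well plates with the test compound present at a single concentration for 48 hours.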 Unmarked numbers belong to inactive results. Activity calls are given as the source filed them. Rule for the calls: active = growth percent below 10; inactive = the rest.

The values below come from PubChem BioAssay (NCI).

Among the test systems are NCI-H23 lung; NCI-H226 lung; NCI-H322M lung; HOP-62 NSCLC; NCI-H460 lung; HOP-92 NSCLC; A549/ATCC NSCLC; 786-0 renal; COLO 205 colon; DU-145 prostate; K-562 leukemia; MALME-3M melanoma; MDA-MB-231 breast; RXF 393 renal; SF-268 CNS; SF-295 CNS; SF-539 CNS; UACC-257 melanoma; M14 melanoma; NCI-H522 lung.
Experiment in all cases: NCI-60 one-dose screen, 48 h (100 = growth as untreated, 0 = no growth, -100 = all killed)
Settings in all cases: 10 µM

Turning to `O=c1[nH]c(O)c(/C=C2/C=Nc3ccccc32)[nH]1`, the growth was 101% in the test with NCI-H23 lung; 92.1% with NCI-H226 lung; 107% in the test on NCI-H322M lung; 99.4% in the test on HOP-62 NSCLC; 99.3% with NCI-H460 lung; 84.5% in the test on HOP-92 NSCLC. Besides, the growth with A549/ATCC NSCLC was 91.3%; in the test on 786-0 renal, 107%; with COLO 205 colon, 101%; in the test on DU-145 prostate, 99.3%; in the test with K-562 leukemia, 86.1%; in the test with MALME-3M melanoma it was 125%. Further, the growth in the test on MDA-MB-231 breast was 89.6%; with RXF 393 renal it was 103%; in the test with SF-268 CNS, 82.1%; with SF-295 CNS, 125%; in the test on SF-539 CNS, 91.5%; in the test on UACC-257 melanoma, 101%. Also, the growth in the test with M14 melanoma was 99.4%.

For `O=[N+]([O-])c1ccc(N=Nc2ccccc2)cc1`, the growth in the test with NCI-H23 lung was 90.4%; in the test with NCI-H226 lung, 89.4%; in the test on NCI-H322M lung, 80%; in the test with HOP-62 NSCLC it was 96.4%; with NCI-H460 lung, 120%; in the test with HOP-92 NSCLC, 94%. Besides, the growth in the test with NCI-H522 lung is 81.1%; with A549/ATCC NSCLC, 89%; in the test on 786-0 renal, 92%; with K-562 leukemia it was 87.2%; with MALME-3M melanoma, 101%; in the test on MDA-MB-231 breast, 88.9%. Besides, the growth in the test with RXF 393 renal was 107%; in the test with SF-268 CNS, 89.6%; with SF-295 CNS it was 91.3%; in the test with SF-539 CNS it was 98.8%; in the test on UACC-257 melanoma, 108%; with M14 melanoma, 102%.

With `C[N+](C)(C)C(=O)c1ccccc1`, the growth in the test with NCI-H23 lung is 99.5%; in the test on NCI-H226 lung, 102%; in the test on NCI-H322M lung it was 118%; in the test with HOP-62 NSCLC, 101%; in the test on NCI-H460 lung, 119%; with HOP-92 NSCLC, 102%. The growth with A549/ATCC NSCLC was 101%; in the test on 786-0 renal, 109%; with COLO 205 colon, 109%; in the test on DU-145 prostate, 114%; in the test on K-562 leukemia, 117%; in the test on MALME-3M melanoma, 117%. Further, the growth in the test on MDA-MB-231 breast is 97.5%; in the test on RXF 393 renal, 114%; with SF-268 CNS it was 98.2%; in the test with SF-295 CNS, 114%; in the test on SF-539 CNS, 98.9%; with UACC-257 melanoma, 109%. In addition, the growth in the test with M14 melanoma was 95.2%.

Take `C1CNC(C2=NCCN2)=N1`: the growth in the test with NCI-H23 lung is 106%; in the test on NCI-H226 lung it was 103%; in the test with NCI-H322M lung, 90.9%; in the test with HOP-62 NSCLC, 99.4%; in the test on NCI-H460 lung, 101%; in the test on HOP-92 NSCLC, 93.6%. The growth in the test on NCI-H522 lung is 101%; in the test with 786-0 renal, 103%; in the test on COLO 205 colon, 114%; in the test on DU-145 prostate, 100%; with K-562 leukemia, 90.4%; in the test with MALME-3M melanoma, 101%. The growth in the test with MDA-MB-231 breast is 107%; in the test with RXF 393 renal, 113%; with SF-268 CNS, 94%; with SF-295 CNS, 101%; in the test on SF-539 CNS it was 98.5%; with M14 melanoma it was 103%.

With `CCCCNC1(C#N)CCN(Cc2ccccc2)CC1`, the growth was 86.8% in the test on NCI-H23 lung; 104% in the test with NCI-H226 lung; 98.8% in the test with NCI-H322M lung; 87% in the test with HOP-62 NSCLC; 110% in the test with NCI-H460 lung; 90.4% in the test on HOP-92 NSCLC. Also, the growth in the test with NCI-H522 lung is 84.9%; in the test with A549/ATCC NSCLC it was 110%; in the test on 786-0 renal it was 84.5%; in the test on DU-145 prostate, 135%; in the test with K-562 leukemia, 114%; with MALME-3M melanoma it was 94.7%. The growth was 104% in the test with MDA-MB-231 breast; 107% with RXF 393 renal; 129% with SF-268 CNS; 97.2% in the test with SF-295 CNS; 99.8% with SF-539 CNS; 107% in the test with UACC-257 melanoma. In addition, the growth in the test with M14 melanoma was 76.6%.

Regarding `Nc1ccccc1C(=O)Nc1ccc(Cl)cc1Cl`, the growth with NCI-H23 lung is 92.6%; in the test on NCI-H226 lung, 96.1%; with NCI-H322M lung, 106%; in the test with HOP-62 NSCLC, 86.6%; in the test on NCI-H460 lung it was 104%; in the test with HOP-92 NSCLC it was 67.2%. Further, the growth is 78.5% in the test on NCI-H522 lung; 102% in the test with A549/ATCC NSCLC; 107% with 786-0 renal; 106% in the test with DU-145 prostate; 84.4% in the test with MDA-MB-231 breast; 83.7% in the test on RXF 393 renal. Also, the growth with SF-268 CNS is 101%; in the test with SF-539 CNS it was 94.4%; in the test with UACC-257 melanoma, 86.5%; in the test with M14 melanoma, 94.7%.

For `Cc1cc(C(O)(c2ccc(Nc3ccccc3)cc2)c2ccc(Nc3ccc(S(=O)(=O)O)cc3)cc2)ccc1N` (centres undefined), the growth with NCI-H23 lung is 8.07% (active); in the test with NCI-H226 lung, 28.9%; with NCI-H322M lung, 25%; with HOP-62 NSCLC, 53.5%; in the test on NCI-H460 lung, -39.3% (active); in the test with HOP-92 NSCLC it was -23.8% (active). The growth with NCI-H522 lung was -45.8% (active); in the test with 786-0 renal, -1.27% (active); with COLO 205 colon, -71% (active); with DU-145 prostate it was 11.7%; with K-562 leukemia, 8.74% (active); in the test on MALME-3M melanoma, -47.6% (active). Also, the growth in the test on MDA-MB-231 breast was -51.5% (active); in the test on RXF 393 renal, -61.8% (active); in the test with SF-268 CNS, 14.8%; in the test on SF-295 CNS it was 5.34% (active); with SF-539 CNS, -63.9% (active); with M14 melanoma, -42.6% (active).

Take `Nc1ccc(N=Nc2ccc(S(=O)(=O)O)cc2)c2ccccc12`: the growth with NCI-H23 lung is 86.2%; in the test on NCI-H226 lung it was 87%; in the test with NCI-H322M lung it was 91.8%; in the test with HOP-62 NSCLC it was 63.7%; in the test with NCI-H460 lung, 94.8%; in the test on HOP-92 NSCLC, 76.9%. Besides, the growth in the test with NCI-H522 lung was 95.7%; with 786-0 renal, 106%; in the test on COLO 205 colon, 90.7%; in the test on DU-145 prostate, 106%; with K-562 leukemia, 94.6%; in the test on MALME-3M melanoma, 83.4%. Also, the growth is 87.8% in the test on MDA-MB-231 breast; 101% in the test on RXF 393 renal; 106% with SF-268 CNS; 99.5% in the test with SF-295 CNS; 103% in the test on SF-539 CNS; 99.1% in the test on M14 melanoma.

As to `CC(=O)c1cc2c(cc1F)C(C)(C)CCC2(C)C`, the growth with NCI-H23 lung was 90.6%; with NCI-H226 lung, 96.9%; in the test with NCI-H322M lung it was 96.8%; in the test on HOP-62 NSCLC, 112%; with NCI-H460 lung, 107%; with HOP-92 NSCLC, 88%. In addition, the growth is 89% in the test on A549/ATCC NSCLC; 103% in the test on 786-0 renal; 102% in the test with COLO 205 colon; 108% in the test with DU-145 prostate; 96.2% with K-562 leukemia; 123% with MALME-3M melanoma. Further, the growth is 103% with MDA-MB-231 breast; 113% in the test on RXF 393 renal; 95.4% with SF-268 CNS; 120% in the test with SF-295 CNS; 96.2% in the test with SF-539 CNS; 96.3% in the test on UACC-257 melanoma. The growth in the test with M14 melanoma was 98.9%.
